# Compounds without any hit were thinned out: in the full panel of roughly 83,000, 20% have a hit.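 Plates (96-well) were seeded with cells, treated with compound at one concentration, and incubated for 48 hours before percent growth was determined.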 Unmarked numbers belong to inactive results. Active and inactive are the calls of the source. Rule for the calls: active = growth percent below 10; inactive = the rest.
# Tests used:
# Assay in all cases: NCI-60 one-dose screen, 48 h (100 = growth as untreated, 0 = no growth, -100 = all killed)
# Conditions in all cases: 10 µM unless noted
# [1] = test system: NCI-H23 lung
# [2] = test system: NCI-H226 lung
# [3] = test system: NCI-H322M lung
# [4] = test system: HOP-62 NSCLC
# [5] = test system: NCI-H460 lung
# [6] = test system: HOP-92 NSCLC
# [7] = test system: NCI-H522 lung
# [8] = test system: A549/ATCC NSCLC
# [9] = test system: 786-0 renal
# [10] = test system: COLO 205 colon
# [11] = test system: DU-145 prostate
# [12] = test system: K-562 leukemia
# [13] = test system: MALME-3M melanoma
# [14] = test system: RXF 393 renal
# [15] = test system: SF-268 CNS
# [16] = test system: SF-295 CNS
# [17] = test system: SF-539 CNS
# [18] = test system: UACC-257 melanoma
# [19] = test system: M14 melanoma
# [20] = test system: MDA-MB-231 breast
Compound,growth [1],growth [2],growth [3],growth [4],growth [5],growth [6],growth [7],growth [8],growth [9],growth [10],growth [11],growth [12],growth [13],growth [14],growth [15],growth [16],growth [17],growth [18],growth [19],growth [20]
CN1CCC(c2ccccc2)(c2ccccc2)C(=O)C1,80.1%,67.7%,87.6%,107%,98%,89%,75.4%,79.7%,86.7%,98.4%,102%,65.6%,90.7%,95.7%,104%,85.8%,94.3%,95%,92.4%,
Clc1ccc(Cc2nc3ccccc3s2)cc1,89.3%,89.2%,89.2%,115%,105%,122%,99.1%,96.4%,109%,117%,98.6%,98.1%,,112%,88.5%,91.5%,106%,97.7%,98.2%,74%
COc1cc(/C=C2\SC(=S)N(/C=C/c3nc4ccccc4[nH]c3=O)C2=O)cc(OC)c1OC,69.7%,76.6%,89.1%,65.8%,92.1%,53.3%,60.3%,67.5%,76.6%,101%,97.7%,88.1%,,77.7%,77.5%,88.4%,95.2%,79.2%,75.4%,80.1%
Oc1c(Cl)cc(Cl)cc1C=NCC1CCC(CN=Cc2cc(Cl)cc(Cl)c2O)CC1 (configuration not stated),102%,97%,75.5%,95.1%,108%,76.6%,91.6%,106%,96.7%,112%,104%,66.8%,89.6%,90.9%,70.9%,98%,89.3%,111%,90.4%,
Oc1ccc2c(c1)CCc1ccccc1-2,108%,93.5%,110%,83.3%,106%,97.4%,100%,98.1%,88.1%,106%,109%,121%,,92.6%,92.1%,96.3%,89.9%,99.2%,102%,111%
CN(C)CC(C)(CN(C)C)C(=O)/C=C/c1c(Cl)cccc1Cl,45.9%,11.1%,70.6%,94.6%,57.9%,40.1%,-80.9% (active),80.6%,-44% (active),101%,36.4%,-8.43% (active),-67.2% (active),-80.8% (active),,78.2%,-2.86% (active),52.5%,12.7%,
CCCCC(CCc1ccc([N+](=O)[O-])cc1)(C(C)=O)C(=O)OCC (configuration not stated),95.7%,89.7%,108%,102%,105%,91.5%,104%,100%,98.2%,111%,102%,99.7%,,85.8%,95.9%,99.2%,94.7%,99.1%,96.7%,98.2%
CCCCCCCCCCCC[S+](C)CC(=O)[O-] (configuration not stated),25.9%,44.3%,89.4%,38.7%,54%,30.7%,46.5%,68.4%,23.3%,2.95% (active),54.8%,30.7%,51.2%,0.613% (active),30.6%,38.6%,53.7%,56.7%,43.7%,
COC(=O)[C@]1(C)CCC[C@]2(C)c3ccc(C(C)C)cc3C(=O)[C@@H](Br)[C@@H]12,90.3%,81.7%,118%,94.3%,106%,82.6%,80.8%,90.1%,94.8%,106%,102%,72.4%,,74.2%,102%,91.4%,98.2%,92.5%,90.6%,82.9%
CC1=CC(=NC(=O)CBr)C=C/C1=N\S(=O)(=O)c1ccccc1,80.2%,68.3%,107%,75.1%,98.4%,52.9%,-80.4% (active),87%,53.6%,59.5%,76.8%,,21.9%,82.4%,64.8%,,91.6%,,72.8%,67.5%
CCOC(=O)NC(/C=C/c1ccccc1)NC(=O)OCC,102%,102%,104%,100%,108%,108%,100%,95.7%,103%,112%,109%,107%,109%,121%,101%,104%,98.9%,98.3%,103%,
CCOC(=O)C1=C(C(=O)c2ccccc2)C(c2cccc([N+](=O)[O-])c2)C(C(=O)c2ccccc2)=C(C(=O)OCC)N1,86.3%,84.9%,94.1%,93%,98.8%,85.6%,83.5%,95.3%,93.9%,114%,97%,21.5%,93.1%,79.3%,93.9%,90.2%,95.7%,105%,89.9%,
CC(/C=N/NC(N)=S)Cc1ccc(C(C)C)cc1 (configuration not stated),51%,66.6%,104%,89.1%,82.8%,69.9%,-26.6% (active),89.5%,51%,68%,129%,,82.9%,69.2%,129%,73.2%,59%,69.9%,74.2%,85.4%
CC(C)(C)CC(C)(C)c1ccc(OCCOCCSC(=N)N)cc1,30.8%,92.4%,67.9%,96.1%,23.4%,37%,-3.81% (active),68.8%,-36% (active),-80.6% (active),53.8%,3.14% (active),-60.8% (active),-36.3% (active),69%,36.9%,64.3%,73%,-67.7% (active),
O=C(Cc1nc2cc(Cl)c(Cl)cc2nc1CC(=O)c1ccccc1)c1ccccc1,77.3%,70.4%,80.9%,70.5%,73.4%,67.3%,58.2%,74.4%,67.6%,76.3%,82.5%,47.4%,67.5%,81.1%,79.2%,69.5%,62.1%,93.6%,75.2%,
CCOC(=O)C1=NN(c2ccccc2)C(=O)/C1=C\N1C(=O)/C(=C/c2cccc(O)c2)SC1=S,87.8%,103%,98.9%,84%,103%,73.6%,82.3%,79.3%,98.8%,114%,96.8%,100%,,101%,91.7%,104%,107%,98.3%,89.6%,87.6%
COc1ccc(/C=C2/C(=O)ON=C2C)cc1,112%,101%,118%,101%,107%,93.6%,94.2%,103%,105%,104%,109%,100%,,102%,104%,110%,107%,100%,109%,96.8%

Compound,growth [1],growth [2],growth [3],growth [4],growth [5],growth [6],growth [7],growth [8],growth [9],growth [10],growth [11],growth [12],growth [13],growth [14],growth [15],growth [16],growth [17],growth [18],growth [19],growth [20]
Nc1nc2ncc(CNc3ccc(C(=O)NC(CCC(=O)NC(CCC(=O)NC(CCC(=O)NC(CCC(=O)NC(CCC(=O)O)C(=O)O)C(=O)O)C(=O)O)C(=O)O)C(=O)O)cc3)nc2c(=O)[nH]1 (configuration not stated),101%,113%,97.5%,100%,120%,95.3%,96.9%,104%,105%,113%,108%,97.4%,90.3%,112%,105%,106%,99.8%,105%,107%,
O=C1C=CC(=O)N1c1ccc(O)cc1,103%,101%,105%,104%,104%,101%,104%,103%,98.3%,-37% (active),117%,91.1%,,110%,109%,114%,111%,106%,105%,94.7%
O=C(CCl)N1c2ccccc2Sc2c1ccc1ccccc21,48.6%,68.1%,106%,90.6%,81.7%,64.6%,-79.2% (active),95.2%,88.9%,65.7%,93.9%,55.7%,,70.4%,70.4%,94.5%,84.7%,89.4%,61.1%,76.4%
CC(=O)c1ccc2c(c1)CCc1ccccc1-2,107%,94.7%,116%,88.5%,107%,95.3%,110%,91%,83.7%,110%,115%,115%,,97.4%,101%,94.2%,96.8%,98.2%,107%,109%
OC(Cc1cc(CC(O)(C(F)(F)F)C(F)(F)F)nc(CC(O)(C(F)(F)F)C(F)(F)F)c1)(C(F)(F)F)C(F)(F)F,-5.07% (active),11.6%,13.3%,-37.3% (active),0.458% (active),-27.9% (active),-18.6% (active),3.09% (active),1.13% (active),-92.6% (active),24.9%,9.94% (active),,-17.2% (active),12.9%,-8.82% (active),-1.21% (active),-28.3% (active),13.7%,-45.6% (active)
NNc1ccc(Cl)cc1Cl,82.7%,86.3%,77.3%,64.9%,97.5%,55.2%,53.6%,82.9%,86.5%,91.5%,108%,13.4%,104%,102%,71.7%,76.6%,94.5%,,67.6%,
CN(C)c1ccc2cc3c(cc2c1)Oc1ccccc1N3.[Cl][Zn][Cl],78.7%,91.2%,84.7%,105%,96.8%,98.8%,-7.15% (active),91.8%,104%,19.2%,90.9%,12.1%,,95.6%,83.8%,97.2%,99.9%,81.5%,102%,0.0703% (active)
Nc1ccc(Oc2ccccc2)c(Cl)c1,108%,94.2%,86.3%,86.6%,106%,82.6%,108%,94.6%,84.9%,96.2%,104%,115%,,100%,93%,92.1%,91.7%,94.7%,94.6%,111%
CCCCCCCCCCCCCCCCSC(=NCC)NCC,39.4%,85.7%,17.4%,25.9%,-83.9% (active),-21.3% (active),23.5%,-19.9% (active),11.1%,-98.7% (active),36%,-59.8% (active),,6.55% (active),39.5%,,32.8%,-12.4% (active),-49.8% (active),-18.4% (active)
CC(C)N=C(N)/N=C(\N)Nc1ccc2ccc3ccccc3c2c1,-88.1% (active),-67.6% (active),-89.9% (active),-84.5% (active),-58.1% (active),-68.6% (active),-84.8% (active),-65.2% (active),-70.1% (active),-92% (active),-89.5% (active),-42.3% (active),-89.6% (active),-89.7% (active),-64.7% (active),-89.1% (active),-98.9% (active),-79.1% (active),-76.8% (active),
OC(CSc1ccccc1)CN1CCN(c2ccc(Cl)cc2)CC1 (configuration not stated),107%,91.7%,110%,98.3%,109%,63.8%,90.3%,98.4%,95.3%,107%,110%,78.3%,,95.7%,103%,94.3%,96.8%,101%,100%,94.7%
Clc1ccccc1C(c1ccccc1)(c1ccccc1)n1ccnc1,41.9%,29.2%,61.8%,34.3%,51.4%,19.7%,28.1%,,48.3%,24%,60.1%,17%,39.7%,23.6%,57.5%,19%,52%,54.4%,31%,59.1%
O=C1Nc2ccc(Br)cc2C1=O,97.5%,93.3%,102%,100%,102%,103%,99.8%,,109%,106%,99.5%,87.2%,102%,119%,93.6%,99.1%,98.3%,,98.4%,96.7%
CCCCCCCCCCCC[n+]1ccccc1 (tested in a mixture with another compound),-2.11% (active),11.3%,31.9%,-24.3% (active),0.69% (active),-50.8% (active),-53% (active),-32.3% (active),-50% (active),,11.7%,-33.3% (active),-38.3% (active),,-8.98% (active),-35.1% (active),-10.5% (active),-52.3% (active),-56.6% (active),-30.4% (active)
Oc1cc(Cl)ccc1Cc1ccc(Cl)cc1O,20.6%,96.6%,97%,60.5%,46%,-14.4% (active),33.8%,73.7%,92.8%,,90%,37.2%,32.9%,73.8%,65.2%,32.3%,56.3%,58.7%,,59.7%
CC(C)c1ccc(Nc2n[nH]c(=S)s2)cc1,87.1%,105%,102%,99.4%,114%,82.6%,,101%,96.8%,116%,104%,95.5%,102%,109%,107%,90.4%,104%,,93.5%,89.1%
Cc1cc(I)nc2ccccc12,95.1%,104%,102%,105%,106%,93.5%,,111%,105%,106%,120%,108%,114%,122%,105%,101%,100%,119%,111%,99.7%
